# ATXN viability: viability counter-screen for ATXN expression inhibitors; S2 cells (HEK-293 line with an ATXN2-luciferase reporter) viability, CellTiter-Fluor protease fluorescence, 24 h; Potency, µM (series often up to 56.7 µM), hits mostly cytotoxic; 0.49% of 400,000 active; AID 651635; further: nearly all actives have a fitted effect of over 40% in size
# HepG2 viability: HepG2 cytotoxicity, counter-screen for TGF-b inhibitors; Potency, µM (doses to about 46.1 µM), for inactives: at the top dose activity change, negative = cytotoxicity, usual class: cytotoxic; AID 588856; HepG2 CAGA-GFP viability, ATP luminescence, 18 h; 0.76% of 410,000 active
#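 CellTiter-Glo luminescence gave cytotoxicity after 18 hours at 37 degrees C. The cells were HepG2 CAGA-GFP in 1% FBS DMEM, stimulated with 500 pg/mL TGF-beta after compound addition. %Activity was normalised to no-cell wells (complete cell-killing) and DMSO (no toxicity), and curves were fitted and classified.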
# TGFb SMAD3 inh: TGF-b pathway inhibition | AID 588855 | 1.2% of 410,000 active | HepG2 CAGA-GFP TGF-b/SMAD3 reporter, GFP fluorescence, 18 h; TGF-beta stimulated, 500 pg/mL final | Potency, µM (titrated, usually from 46.1 µM), without a hit: at the top dose activity, negative = inhibition, usual class: inhibitors; further: on the % scale 0 is the no-effect control and ±100 the full control effect; nearly all actives have a fitted effect of over 65% in size
#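 First, reporter cells (HEPG2 CAGA-GFP) rested 2 h at 37 degrees C. Next, compounds were pinned in and TGF-beta added to 500 pg/mL final. After 18 h, GFP was imaged per cell and summed per well.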
# ATXN2 expr inh: inhibitors of ATXN2 expression; HEK-293 ATXN2-luciferase reporter, luminescence, 24 h; Potency, µM (doses to about 57 µM), inactives show at the top dose activity change, negative = inhibition, usual class: inhibitors; 0.72% of 360,000 active; AID 1745845; further: on the % scale 0 is the no-effect control and ±100 the full control effect; nearly all actives have a fitted effect of over 55% in size
#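 qHTS (up to 57 uM final) was run with 24 h compound exposure of reporter cells at 37 °C. Each well was multiplexed: SteadyGlo luminescence measured ATXN2-luciferase expression after a fluorogenic Gly-Phe-AFC viability readout (25 uM final).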
# ALOX12 inh: ALOX12 (human) lipoxygenase inhibition; P18054; purified 12hLO, xylenol orange hydroperoxide absorbance; Potency, µM (doses to about 108 µM), without a hit: at the top dose activity change, negative = inhibition, actives largely listed as inhibitors; 1.1% of 580,000 active; further: on the % scale 0 is the no-effect control and ±100 the full control effect
# Target sequence (P18054 whole entry, looked up): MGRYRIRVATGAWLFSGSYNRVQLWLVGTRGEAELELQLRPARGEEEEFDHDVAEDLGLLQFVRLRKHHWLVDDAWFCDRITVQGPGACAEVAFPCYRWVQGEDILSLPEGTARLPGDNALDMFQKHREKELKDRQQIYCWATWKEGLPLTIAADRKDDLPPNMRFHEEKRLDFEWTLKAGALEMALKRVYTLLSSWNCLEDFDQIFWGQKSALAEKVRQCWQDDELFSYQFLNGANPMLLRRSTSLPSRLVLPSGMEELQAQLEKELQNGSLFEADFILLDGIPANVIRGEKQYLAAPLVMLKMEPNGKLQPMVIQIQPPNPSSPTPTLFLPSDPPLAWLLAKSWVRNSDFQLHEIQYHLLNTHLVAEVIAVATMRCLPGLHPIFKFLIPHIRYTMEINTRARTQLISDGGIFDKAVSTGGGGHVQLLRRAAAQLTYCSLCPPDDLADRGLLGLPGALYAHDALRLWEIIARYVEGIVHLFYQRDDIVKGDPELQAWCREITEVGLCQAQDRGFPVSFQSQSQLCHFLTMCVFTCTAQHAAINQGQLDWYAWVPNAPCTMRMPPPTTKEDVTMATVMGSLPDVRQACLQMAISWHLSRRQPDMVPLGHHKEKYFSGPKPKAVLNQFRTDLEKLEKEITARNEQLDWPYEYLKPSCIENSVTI
#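 Purified human 12hLO (150 nM final) in 25 mM Hepes, 0.01% Triton X-100, pH 7.0 was preincubated 15 min at room temperature with compound. Then 40 uM arachidonic acid was added, 30 min. Hydroperoxide was read by Fe-XO absorbance ratio 573/405 nm.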
# Active calls of the source: *; i = inactive; ? = inconclusive; . = not tested or not shown; ! = not active in a repeat; [ ] = dose if it differs, or a comment. An excerpt weighted towards active compounds, which were near 2.7% of everything screened. The call rests on the fitted dose curve; in most records, active means well fitted curve in the direction sought with a large enough effect; inconclusive means small, poorly fitted or top-dose-only effect, or another doubt; inactive means no such curve, though single readings can be large; an effect the other way counts as inactive or inconclusive. Potency means the concentration at half of the fitted maximal effect.
SMILES,ATXN viability,HepG2 viability,TGFb SMAD3 inh,ATXN2 expr inh,ALOX12 inh
CC(C)NCC(O)c1ccc([N+](=O)[O-])cc1 (stereo not drawn),i,.,.,-2%,1%
COc1cc2c(cc1OCC1CC1)NC(=O)C21CCN(C(=O)c2cccc(C#N)c2)CC1,.,.,.,.,-5%[176 µM]
COc1cccc(CN2CCCCCCNC(=O)[C@@H]3CCC[C@@H]32)n1,.,.,.,.,281%
CCCCCCCCCCCCCCCC[N+](C)(C)C,?,-106%,?,32µM*!,?
NCCc1cccs1,.,.,.,.,79%
COCC1CN(C2CCC2)CC12CCN(Cc1cccnc1)CC2 (stereo not drawn),.,.,.,.,92%
C=C1C(=O)OC2CC3(C)OC3CCC(C)=CC(OC(C)=O)C12 (stereo not drawn),.,-100%,18µM*,?,-7%
CC1CCC(NC(=O)c2cn(C)c3ccccc23)CC1 (stereo not drawn),.,.,.,.,18%
COc1cccc(C(=O)CCN[C@@H](C)[C@H](O)c2ccccc2)c1,32µM*!,.,.,?,.
CCOc1ccccc1CN1C2CCC1CC(c1ccc(C)cc1)C2 (stereo not drawn),?,-21%,?,-31%,-29%
S=C(NCCc1ccccc1)N1Cc2cc(-c3ccccc3)ccc2-n2nncc2C1,?,-1%,?,-26%,?
COc1ccccc1N1CCN(C(=O)[C@H]2CN3CCC2C[C@@H]3Cn2cc(CCO)nn2)CC1 (stereo partly drawn),.,.,.,.,20%
CCOCCCNC(=O)CCl,.,.,.,.,-3%
O=[N+]([O-])c1ccccc1CNCCc1c[nH]c2ccccc12,i,-11%,0%,-10%,0.56µM*
O=C1NC(=O)N(c2ccccc2)C(=O)/C1=C\C=C\c1ccccc1,14µM*,-49%,7.1µM*,14µM*,25µM*
COc1cc2c3c(c1OC)Oc1ccc(cc1)C[C@H]1c4c(cc(OC)c(OC)c4Oc4ccc(cc4)C[C@@H]3N(C)CC2)CCN1C,.,-35%,-10%,?,-23%
Cc1ccc(N2CCNCC2C)cc1 (stereo not drawn),?,-6%,?,7%,-5%
CCOc1ccc(S(=O)(=O)NCCc2sc3nc(-c4ccc(C)cc4)nn3c2C)cc1,.,0%,14µM*,.,-2%
COC(=O)C1=C(c2ccc(F)cc2OCc2ccccc2)C[C@@H]2CC[C@H]1N2C(=O)NCc1ccccc1,?,-21%,?,?,0%
COc1ccc(CN2CCN(C(=O)Cc3ccccc3)CC2)cc1Br,i,-16%,-21%,-14%,0.63µM*
Cn1c(O)c(C(=N)COc2ccccc2)c(=O)n(C)c1=O,i,8%,14%,22%,12%
C=C[C@H]1CN2CC[C@H]1C[C@@H]2CNCc1ccc(SC)cc1,.,.,.,.,-8%[176 µM]
CN(C)c1ccc(-[n+]2c(-c3ccccc3)cc(-c3ccccc3)cc2-c2ccccc2)cc1,?,-36%,4µM*,?,-21%
O=C(C1CCOCC1)N1CCC2(CC1)NCc1ccccc1-n1ccnc12,.,.,.,.,16%
O=C(O)C1=NOC2CN(Cc3cccc(Br)n3)CC12 (stereo not drawn),.,.,.,.,-17%[6.33 µM]
SMILES,ATXN viability,HepG2 viability,TGFb SMAD3 inh,ATXN2 expr inh,ALOX12 inh
Cc1[nH]nc2c1C(c1cccc(OCC(C)C)c1)SCC(=O)N2 (stereo not drawn),.,.,.,.,21%
Cc1cc(N2CCNC[C@@H]2C)ccc1N1CCN[C@@H](C)C1,.,.,.,.,45µM*
O=C1NC(=O)N(Cc2ccc(F)cc2)C(=O)/C1=C\C=C\c1ccco1,?,-49%,?,?,?
O=C(Cc1ccc(Cl)cc1)N1Cc2ccccc2CC2(CCCN2CC2CCNC2)C1 (stereo not drawn),.,.,.,.,6%[6.33 µM]
COC(=O)C1=C(c2ccc(-c3ccccc3)c(F)c2)C[C@@H]2CC[C@H]1N2C(=O)NCCO,i,-26%,-12%,-22%,7%
COc1cccc(N2C(=O)NC(=O)/C(=C/c3ccc4c5c(cccc35)CC4)C2=O)c1,.,.,.,.,40µM*
COCc1cn(C[C@H]2C[C@@H]3CCN2C[C@@H]3C(=O)NCc2ccccc2)nn1,.,.,.,.,12%[176 µM]
O=c1[nH]c(=S)[nH]c(O)c1N=Nc1ccc(S(=O)(=O)N2CCOCC2)cc1,i,17%,8%,.,?
CC(=O)OC1CC(OC2C(O)CC(OC3C(O)CC(OC4CCC5(C)C(CCC6C5CCC5(C)C(C7=CC(=O)OC7)C(O)CC65O)C4)OC3C)OC2C)OC(C)C1OC1OC(CO)C(O)C(O)C1O (stereo not drawn),i,-67%,2µM*,-80%,14%
CCCNS(=O)(=O)c1ccc(OCC(=O)N2CCN(Cc3ccccc3)CC2)cc1,i,-7%,0%,-8%,0%
CCOP(=O)(OCC)c1cccc(O)c1,i,12%,13%,-28%,-2%
NS(=O)(=O)c1ccc(N=Nc2c(O)[nH]c(=S)[nH]c2=O)cc1,?,15%,-2%,.,40µM*
Cc1ccc(-c2cc(-c3ccccc3)cc(-c3ccccc3)[n+]2-c2ccccc2)cc1,13µM*,-65%,5.6µM*,3.5µM*,?
C#CCOCCOCCOCCNc1nc(N2CCN(C(=O)CCCCCCCCCCNC(=O)[C@H]([C@@H](C)CC)n3cc(CCCCN=C(N)N)nn3)CC2)nc(N2CCN(C(=O)CCCCCCCCCCNC(=O)[C@H](CO)n3cc(CCCCCN)nn3)CC2)n1,16µM*,-88%,?,28µM*,.
CC1CC(C)CC(C)C(O)C(C#N)=CC=CCC(C2CCCC2C(=O)O)OC(=O)CC(O)C(C)C1 (stereo not drawn),?,0%,?,0.75µM*,5%
CCCCN1C(=O)/C(=C/C=C/c2ccco2)C(=O)NC1=S,i,4%,12%,0%[11.3 µM],6.3µM*
COc1ccc(CN2CCN(C(=O)Cc3ccccc3)CC2)cc1OC,i,2%,3%,.,?
C[C@@]12OC(=O)[C@]1([C@@H](O)[C@@H]1C=CCCC1)NC(=O)[C@H]2CCCl,.,.,.,0.019µM*,-9%[57.4 µM]

# Screening results as filed in PubChem BioAssay.
